According to the supplement of paper PMC4466140:

Target: AgAbp1
Assay: SPOT peptide array binding signal intensity (averaged, normalized) (arbitrary units (background-subtracted, floor 0; scale differs between SH3 domains)); higher = stronger binding of the SH3 domain to the peptide
In short: (§1)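 GST-fused SH3 domains, from four yeast species, were produced in E. coli BL21(DE3) and captured on glutathione Sepharose. Membranes of cellulose carrying synthetic 15-mer peptides, in which cysteines had been replaced by serines, were exposed to each domain at 10 μg/ml overnight at 4°C in TBS-based blocking buffer. After anti-GST antibody, an HRP anti-mouse secondary and luminol, spots were imaged and quantified using Genespotter. Binding signal is normalized and background-subtracted spot intensity, averaged over replicates, in arbitrary units that differ between domains.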

Binder | SPOT peptide array binding signal intensity
KRRAPPPVPKKPSSR | 5310

Target: AgBbc1
Assay: as above
In short: as §1

Binder | SPOT peptide array binding signal intensity
KRRAPPPVPKKPSSR | 1320

Target: AgBem1-D1
Assay: as above
In short: as §1

Binder | SPOT peptide array binding signal intensity
KRRAPPPVPKKPSSR | 274

Target: AgBzz1-D1
Assay: as above
In short: as §1

Binder | SPOT peptide array binding signal intensity
KRRAPPPVPKKPSSR | 2790

Target: AgBzz1-D2
Assay: as above
In short: as §1

Binder | SPOT peptide array binding signal intensity
KRRAPPPVPKKPSSR | 1090

Target: AgCyk3
Assay: as above
In short: as §1

Binder | SPOT peptide array binding signal intensity
KRRAPPPVPKKPSSR | 4

Target: AgFus1
Assay: as above
In short: as §1

Binder | SPOT peptide array binding signal intensity
KRRAPPPVPKKPSSR | 42.5

Target: AgHof1
Assay: as above
In short: as §1

Binder | SPOT peptide array binding signal intensity
KRRAPPPVPKKPSSR | 358

Target: AgHse1
Assay: as above
In short: as §1

Binder | SPOT peptide array binding signal intensity
KRRAPPPVPKKPSSR | 332

Target: AgLsb1
Assay: as above
In short: as §1

Binder | SPOT peptide array binding signal intensity
KRRAPPPVPKKPSSR | 650

Target: AgLsb4
Assay: as above
In short: as §1

Binder | SPOT peptide array binding signal intensity
KRRAPPPVPKKPSSR | 374

Target: AgMyo5
Assay: as above
In short: as §1

Binder | SPOT peptide array binding signal intensity
KRRAPPPVPKKPSSR | 37

Target: AgNbp2
Assay: as above
In short: as §1

Binder | SPOT peptide array binding signal intensity
KRRAPPPVPKKPSSR | 6190

Target: AgRvs167
Assay: as above
In short: as §1

Binder | SPOT peptide array binding signal intensity
KRRAPPPVPKKPSSR | 106

Target: AgSho1
Assay: as above
In short: as §1

Binder | SPOT peptide array binding signal intensity
KRRAPPPVPKKPSSR | 886

Target: AgSla1-D1-D2
Assay: as above
In short: as §1

Binder | SPOT peptide array binding signal intensity
KRRAPPPVPKKPSSR | 107

Target: AgSla1-D3
Assay: as above
In short: as §1

Binder | SPOT peptide array binding signal intensity
KRRAPPPVPKKPSSR | 1230

Target: CaAbp1-D1
Assay: as above
In short: as §1

Binder | SPOT peptide array binding signal intensity
KRRAPPPVPKKPSSR | 5770

Target: CaAbp1-D2
Assay: as above
In short: as §1

Binder | SPOT peptide array binding signal intensity
KRRAPPPVPKKPSSR | 7000

Target: CaBbc1
Assay: as above
In short: as §1

Binder | SPOT peptide array binding signal intensity
KRRAPPPVPKKPSSR | 2030

Target: CaBem1-D1
Assay: as above
In short: as §1

Binder | SPOT peptide array binding signal intensity
KRRAPPPVPKKPSSR | 95

Target: CaBzz1-D1
Assay: as above
In short: as §1

Binder | SPOT peptide array binding signal intensity
KRRAPPPVPKKPSSR | 7240

Target: CaBzz1-D2
Assay: as above
In short: as §1

Binder | SPOT peptide array binding signal intensity
KRRAPPPVPKKPSSR | 4490

Target: CaCyk3
Assay: as above
In short: as §1

Binder | SPOT peptide array binding signal intensity
KRRAPPPVPKKPSSR | 458

Target: CaFus1
Assay: as above
In short: as §1

Binder | SPOT peptide array binding signal intensity
KRRAPPPVPKKPSSR | 308

Target: CaHof1
Assay: as above
In short: as §1

Binder | SPOT peptide array binding signal intensity
KRRAPPPVPKKPSSR | 0.75

Target: CaHse1
Assay: as above
In short: as §1

Binder | SPOT peptide array binding signal intensity
KRRAPPPVPKKPSSR | 1600

Target: CaLsb1
Assay: as above
In short: as §1

Binder | SPOT peptide array binding signal intensity
KRRAPPPVPKKPSSR | ≤ 0

Target: CaLsb4
Assay: as above
In short: as §1

Binder | SPOT peptide array binding signal intensity
KRRAPPPVPKKPSSR | 2400

Target: CaMyo5
Assay: as above
In short: as §1

Binder | SPOT peptide array binding signal intensity
KRRAPPPVPKKPSSR | 4.75

Target: CaNbp2
Assay: as above
In short: as §1

Binder | SPOT peptide array binding signal intensity
KRRAPPPVPKKPSSR | 2600

Target: CaRvs167
Assay: as above
In short: as §1

Binder | SPOT peptide array binding signal intensity
KRRAPPPVPKKPSSR | 130

Target: CaRvs167-3
Assay: as above
In short: as §1

Binder | SPOT peptide array binding signal intensity
KRRAPPPVPKKPSSR | 21.8

Target: CaSho1
Assay: as above
In short: as §1

Binder | SPOT peptide array binding signal intensity
KRRAPPPVPKKPSSR | 269

Target: CaSla1-D1-D2
Assay: as above
In short: as §1

Binder | SPOT peptide array binding signal intensity
KRRAPPPVPKKPSSR | 3450

Target: CaSla1-D3
Assay: as above
In short: as §1

Binder | SPOT peptide array binding signal intensity
KRRAPPPVPKKPSSR | 1040

Target: ScAbp1
Assay: as above
In short: as §1

Binder | SPOT peptide array binding signal intensity
KRRAPPPVPKKPSSR | 3030

Target: ScBbc1
Assay: as above
In short: as §1

Binder | SPOT peptide array binding signal intensity
KRRAPPPVPKKPSSR | 669

Target: ScBem1-D1
Assay: as above
In short: as §1

Binder | SPOT peptide array binding signal intensity
KRRAPPPVPKKPSSR | 29

Target: ScBzz1-D1
Assay: as above
In short: as §1

Binder | SPOT peptide array binding signal intensity
KRRAPPPVPKKPSSR | 2330

Target: ScBzz1-D2
Assay: as above
In short: as §1

Binder | SPOT peptide array binding signal intensity
KRRAPPPVPKKPSSR | 82.5

Target: ScCyk3
Assay: as above
In short: as §1

Binder | SPOT peptide array binding signal intensity
KRRAPPPVPKKPSSR | 13

Target: ScFus1
Assay: as above
In short: as §1

Binder | SPOT peptide array binding signal intensity
KRRAPPPVPKKPSSR | 45.5

Target: ScHof1
Assay: as above
In short: as §1

Binder | SPOT peptide array binding signal intensity
KRRAPPPVPKKPSSR | 0.5

Target: ScHse1
Assay: as above
In short: as §1

Binder | SPOT peptide array binding signal intensity
KRRAPPPVPKKPSSR | 448

Target: ScLsb1
Assay: as above
In short: as §1

Binder | SPOT peptide array binding signal intensity
KRRAPPPVPKKPSSR | 517

Target: ScLsb2
Assay: as above
In short: as §1

Binder | SPOT peptide array binding signal intensity
KRRAPPPVPKKPSSR | 684

Target: ScLsb3
Assay: as above
In short: as §1

Binder | SPOT peptide array binding signal intensity
KRRAPPPVPKKPSSR | 4730

Target: ScLsb4
Assay: as above
In short: as §1

Binder | SPOT peptide array binding signal intensity
KRRAPPPVPKKPSSR | 105

Target: ScMyo3
Assay: as above
In short: as §1

Binder | SPOT peptide array binding signal intensity
KRRAPPPVPKKPSSR | 439

Target: ScMyo5
Assay: as above
In short: as §1

Binder | SPOT peptide array binding signal intensity
KRRAPPPVPKKPSSR | 380

Target: ScNbp2
Assay: as above
In short: as §1

Binder | SPOT peptide array binding signal intensity
KRRAPPPVPKKPSSR | 6200

Target: ScPex13
Assay: as above
In short: as §1

Binder | SPOT peptide array binding signal intensity
KRRAPPPVPKKPSSR | 512

Target: ScRvs167
Assay: as above
In short: as §1

Binder | SPOT peptide array binding signal intensity
KRRAPPPVPKKPSSR | 1260

Target: ScSho1
Assay: as above
In short: as §1

Binder | SPOT peptide array binding signal intensity
KRRAPPPVPKKPSSR | 3480

Target: ScSla1-D1-D2
Assay: as above
In short: as §1

Binder | SPOT peptide array binding signal intensity
KRRAPPPVPKKPSSR | 4950

Target: ScSla1-D3
Assay: as above
In short: as §1

Binder | SPOT peptide array binding signal intensity
KRRAPPPVPKKPSSR | 1400

Target: SpAbp1-D1
Assay: as above
In short: as §1

Binder | SPOT peptide array binding signal intensity
KRRAPPPVPKKPSSR | 6350

Target: SpBbc1
Assay: as above
In short: as §1

Binder | SPOT peptide array binding signal intensity
KRRAPPPVPKKPSSR | 192

Target: SpBzz1-D1
Assay: as above
In short: as §1

Binder | SPOT peptide array binding signal intensity
KRRAPPPVPKKPSSR | 1370

Target: SpBzz1-D2
Assay: as above
In short: as §1

Binder | SPOT peptide array binding signal intensity
KRRAPPPVPKKPSSR | 1470

Target: SpCyk3
Assay: as above
In short: as §1

Binder | SPOT peptide array binding signal intensity
KRRAPPPVPKKPSSR | 2.5

Target: SpHof1
Assay: as above
In short: as §1

Binder | SPOT peptide array binding signal intensity
KRRAPPPVPKKPSSR | 218

Target: SpHof1-2
Assay: as above
In short: as §1

Binder | SPOT peptide array binding signal intensity
KRRAPPPVPKKPSSR | 37.8

Target: SpHof1-3
Assay: as above
In short: as §1

Binder | SPOT peptide array binding signal intensity
KRRAPPPVPKKPSSR | 591

Target: SpHse1
Assay: as above
In short: as §1

Binder | SPOT peptide array binding signal intensity
KRRAPPPVPKKPSSR | 179

Target: SpLsb1
Assay: as above
In short: as §1

Binder | SPOT peptide array binding signal intensity
KRRAPPPVPKKPSSR | 1780

Target: SpLsb4
Assay: as above
In short: as §1

Binder | SPOT peptide array binding signal intensity
KRRAPPPVPKKPSSR | 2060

Target: SpMyo1
Assay: as above
In short: as §1

Binder | SPOT peptide array binding signal intensity
KRRAPPPVPKKPSSR | 416

Target: SpNbp2
Assay: as above
In short: as §1

Binder | SPOT peptide array binding signal intensity
KRRAPPPVPKKPSSR | 188

Target: SpPex13
Assay: as above
In short: as §1

Binder | SPOT peptide array binding signal intensity
KRRAPPPVPKKPSSR | 22

Target: SpRvs167
Assay: as above
In short: as §1

Binder | SPOT peptide array binding signal intensity
KRRAPPPVPKKPSSR | 1820

Target: SpSla1-D1-D2
Assay: as above
In short: as §1

Binder | SPOT peptide array binding signal intensity
KRRAPPPVPKKPSSR | 1660

Target: SpSla1-D3
Assay: as above
In short: as §1

Binder | SPOT peptide array binding signal intensity
KRRAPPPVPKKPSSR | 1.5
